Most compounds without a hit are left out; they make up all but 2.5% or so of the library.
Cruzain noTriton: inhibitors of Trypanosoma cruzi cruzain without detergent; AID 1476; Potency, µM, inactives show max response, negative = inhibition, most hits filed as inhibitors; purified cruzain, Z-FR-AMC fluorescence, no detergent; 2.3% of 200,000 active;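 also: plate controls were enzyme without inhibitor for no effect and buffer without enzyme for full effect; nearly all actives have a fitted effect of over 40% in size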
Target sequence (P25779 123-467 limits assumed): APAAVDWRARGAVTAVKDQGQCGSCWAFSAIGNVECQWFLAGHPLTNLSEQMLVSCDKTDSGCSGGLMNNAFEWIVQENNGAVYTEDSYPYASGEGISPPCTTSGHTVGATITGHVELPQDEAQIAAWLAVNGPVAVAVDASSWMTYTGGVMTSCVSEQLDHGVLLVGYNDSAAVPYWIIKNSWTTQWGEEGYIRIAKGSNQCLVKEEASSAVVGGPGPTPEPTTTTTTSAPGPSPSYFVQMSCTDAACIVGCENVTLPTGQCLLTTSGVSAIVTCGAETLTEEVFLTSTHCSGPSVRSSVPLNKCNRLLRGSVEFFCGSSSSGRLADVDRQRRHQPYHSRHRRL
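Detergent-free condition (0.00005% Triton X-100) in acetate buffer pH 5.5 with DTT. 1.5 nM enzyme and compound were pre-mixed 15 min, then 2 uM Z-FR-AMC substrate added; reaction progress from fluorescence change between first and third reads (60 s).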
Cruzain inh Det: blocks cruzain activity in presence of Triton detergent; P25779; purified cruzain, Z-FR-AMC fluorescence, 0.01% Triton; Potency, µM, without a hit: max response, negative = inhibition, usual class: inhibitors; 0.43% of 200,000 active; AID 1478;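 also: plate controls were neutral wells for no effect and buffer without enzyme for full effect; nearly all actives have a fitted effect of over 40% in size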
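In this qHTS format, compounds are incubated with 1.5 nM cruzain for 15 min at room temperature before 2 uM Z-FR-AMC is added. Release of AMC is followed at 360/450 nm, and progress is taken as the 60 s fluorescence difference.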
Papain inh: counter-screen for cruzain inhibitors: papain inhibition. 41% of 410 active. AID 2161. Potency, µM, for inactives: max response, negative = inhibition, most hits filed as inhibitors. purified papain, Z-FR-AMC fluorescence cleavage. shares compounds with Cruzain inh Det;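 also: 0% = no-compound wells and -100% = no-enzyme wells; nearly all actives have a fitted effect of over 35% in size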
* marks the source's active call; other numbers are inactive results; ? = inconclusive; nt = not tested or not shown. Calls follow the shape of the dose curve; as a rule, active = well fitted curve in the direction sought with a large enough effect; inconclusive = small, poorly fitted or top-dose-only effect, or another doubt; inactive = no such curve, though single readings can be large; an effect the other way counts as inactive or inconclusive. Potency is read from the fitted curve at half-maximal effect.

SMILES | Cruzain noTriton | Cruzain inh Det | Papain inh
O=c1cc(-c2cccc(Br)c2)nc(-c2ccccc2F)o1 | 10µM* | 8.9µM* | 1%
CCOC(=O)Oc1ccc2c(=O)c(Oc3cccc(C)c3)coc2c1 | -11% | -5% | nt
COc1ccc(-c2nn3c(-c4cc(C)[nH]n4)nnc3s2)cc1 | nt | nt | 7%
Cc1ccc(C(=O)N2CCN(c3ccc(NC(=O)CSc4ccc(Cl)cc4)cc3)CC2)cc1 | 6% | -4% | nt
O=C(Cn1c(=O)sc2ccccc21)Nc1ccc(S(=O)(=O)N2CCCCC2)cc1 | 32µM* | -5% | nt
CCN(c1ccccc1)c1nc(C#N)nc(N(CC)c2ccccc2)n1 | nt | nt | 3.2µM*
COc1ccc(NC(C)=O)cc1NC(=O)C1(c2cccs2)CCOCC1 | -6% | 1% | nt
COc1ccc(OC)c(S(=O)(=O)NCc2ccccc2)c1 | -2% | -2% | nt
Cc1cc(/C=N/NC(=O)Cn2c3ccccc3c(=O)c3ccccc32)c(C)n1-c1ccccc1 | 16µM* | -4% | nt
Nc1nnnn1/N=C/c1ccccc1OCc1ccc(Cl)cc1 | -28% | -5% | nt
Cc1cnc(NC(=O)CSc2nc3ccccc3s2)s1 | -10% | -5% | nt
CCOc1ccccc1C(=O)Nc1ccc(S(=O)(=O)N(Cc2ccccc2)c2ccccc2)cc1 | 28% | 4% | nt
CC(C)NC(=O)N1CCN(S(=O)(=O)c2ccc3c(ccn3C)c2)CC1 | -4% | 0% | nt
COc1ccc(Cl)cc1NC(=O)c1cc(C)nc2c1c(C)nn2-c1ccccc1 | 3% | 0% | nt
Cc1ccc(Nc2nnc(SCC(=O)Nc3ncc(S(=O)(=O)c4ccc([N+](=O)[O-])cc4)s3)s2)cc1 | 7.9µM* | -1% | nt
CCc1ccccc1-n1cnc2cc(C(=O)NC3CCCCCC3)ccc21 | -1% | -3% | nt
O=c1cc(-c2ccccc2Cl)oc2c(NS(=O)(=O)c3cc(Cl)cc(Cl)c3O)ccc(O)c12 | 5% | 25µM* | 4.5µM*
CCNc1ccc(-c2nc(-c3ccco3)no2)cc1[N+](=O)[O-] | -15% | -1% | nt
Cc1ccc(NC(=O)c2oc3ccc(S(=O)(=O)N4CCCCC4)cc3c2C)cc1C | 6% | 2% | nt
COc1ccc(/C=N/NC(=O)c2cccnc2)cc1CSc1nc2ccccc2s1 | ? | -6% | nt
O=C(Nc1cccnc1Cl)c1cc(-c2ccco2)on1 | 3% | 5% | nt
O=C(O)C1NCCc2ccccc21 (stereo unspecified) | 10% | 4% | nt
COc1ccc(CN2CCN(CC(O)Cn3c4ccccc4c4ccccc43)CC2)cc1 (stereo unspecified) | 10% | 0% | nt
COc1ccc(-c2cn3c(n2)sc2cc(C(=O)NC4CCCc5ccccc54)ccc23)cc1 (stereo unspecified) | 12% | -2% | nt
COc1ccc(C(=O)COC(=O)CNC(=O)C2CCCCC2)c(OC)c1 | 6.3µM* | 4µM* | -23%
SMILES | Cruzain noTriton | Cruzain inh Det | Papain inh
Cc1cccc(-n2cc(-c3ccccc3)nc2SCC(=O)Nc2ccccc2Cl)c1 | -11% | 0% | nt
O=C(Cc1ccccc1)Nc1ccc(N2CCCC2)cc1 | 13µM* | ? | nt
O=C(NC1CC1)c1ccc2nc(-c3ccco3)c(-c3ccco3)nc2c1 | nt | nt | 32µM*
COc1ccc2nc(-n3c(C)ccc3C)sc2c1 | -19% | 3% | nt
CCOC(=O)c1cc(S(=O)(=O)N2CCN(c3cc(Cl)ccc3C)CC2)[nH]n1 | -1% | -5% | nt
Cc1ccc2c(CNC3CCCCC3)c(C(=O)O)n(Cc3ccc(F)cc3)c2c1 | 0% | 0% | nt
COc1ccc(NS(=O)(=O)c2cc(NC(=O)/C=C/c3ccccc3OC)ccc2N2CCCCC2)cc1 | 3.2µM* | -3% | 11%
CCOc1cc2sc(N3CCC(C(=O)Nc4ccc(C)cc4C)CC3)nc2cc1Br | 3% | -1% | nt
COC(=O)c1ccc(C23CC4(C2)[C@H](CN(Cc2ccc(-c5ccccc5)cc2)[C@@H]4c2ccccc2)C3c2ccc(C(F)(F)F)cc2)cc1 (stereo partly specified) | ? | 1% | nt
CCCN(CCC)c1nc(N)nc(C#N)n1 | nt | nt | 2µM*
Cn1cc(S(=O)(=O)N2CCCCC2)cc1C(=O)NCc1ccc(Cl)cc1 | ? | 10µM* | -6%
CCOc1ccc2c(c1)c(=O)c(C(=O)c1ccc(CC)cc1)cn2CC(=O)Nc1ccc2c(c1)OCCO2 | 0% | -1% | nt
Cc1ccc(S(=O)(=O)NCC(=O)OCC(=O)Nc2ncc(Cl)cc2Cl)cc1 | 25µM* | 20µM* | -30%
Cc1cc(C)cc(OCCCn2c(CCNC(=O)C3CCCCC3)nc3ccccc32)c1 | 3% | 2µM* | 25µM*
COc1cc(/C(C)=N/NC(=S)NC(C)C)cc(OC)c1OC | 0% | -7% | nt
COc1cc(NC(=O)CC2C(=O)N(c3cccc(C)c3)C(=O)N2Cc2cccs2)cc(OC)c1 (stereo unspecified) | -4% | -6% | nt
Cc1c(C)c2cc3c(c(C)c2oc1=O)OCN(CCc1ccc(F)cc1)C3 | -6% | 1% | nt
CCOc1ccc(C(=O)NCC(c2ccc3c(c2)OCO3)N2CCOCC2)cc1 (stereo unspecified) | 5% | 1% | nt

Source: PubChem BioAssay (National Center for Advancing Translational Sciences (NCATS))
